Our source for the outcome and Potency values is PubChem BioAssay (NCATS).

Test [1] is described as follows: Confirmation and Secondary Assay for Modulators of Hemoglobin Beta Chain Splicing at IVS2 654 locus (AID 910). The gist of the method:
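HeLa cells stably carrying EGFP interrupted by mutant beta-globin IVS2-654 intron (CMV-driven) were treated with compound for 2 days at 37C; corrected splicing was scored as total peak GFP intensity per well (488 nm excitation, 500-520 nm emission).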

Test [2] can be described thus: Confirmation and Secondary Assay for Modulators of Hemoglobin Beta Chain Splicing at IVS2 705 locus (AID 930).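 Further: HeLa cells stably expressing the EGFP-705 splicing reporter; GFP fluorescence per well restored by corrected splicing of the IVS2-705 intron in EGFP.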 The gist of the method: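 Read-out: total peak GFP fluorescence per well (488 nm excitation, 500-520 nm emission) by laser-scanning cytometry. Cells: HeLa EGFP-705 splicing reporter, 2 days compound exposure in Optimem/2% FCS.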
The next test deals with CP215. The experiment in a line: qHTS profiling for inhibitors of Plasmodium falciparum proliferation (AID 504749). Further: nearly all actives have a fitted effect of over 60% in size. Further: potency means the concentration at half of the fitted maximal effect. The following applies: P. falciparum in erythrocytes, SYBR Green DNA, 72 h; series mostly up to 28.7 µM. The procedure, abridged:
(§1)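 Parasite proliferation within erythrocytes, 72 h exposure. Endpoint: SYBR Green I fluorescence after overnight lysis at room temperature. Controls: 0.29 uM artemisinin, DMSO.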
A general note: Quantitative high-throughput screening tests each substance at several concentrations.

In a further test the test system is CP291. The description is as above. The following applies: P. falciparum in erythrocytes, SYBR Green DNA, 72 h; series mostly up to 28.7 µM. The gist of the method: as §1
The subject of the next test is CP297. Described as above. The conditions noted are these: P. falciparum in erythrocytes, SYBR Green DNA, 72 h; series mostly up to 28.7 µM. The procedure, abridged: as §1
A further test relates to CP237. The description is as above. The conditions noted are these: P. falciparum in erythrocytes, SYBR Green DNA, 72 h; series mostly up to 28.7 µM. The procedure, abridged: as §1
Another test has as its system CP268. Described as above. The conditions noted are these: P. falciparum in erythrocytes, SYBR Green DNA, 72 h; series mostly up to 28.7 µM. The gist of the method: as §1
The next test deals with CP286. The description is as above. The conditions noted are these: P. falciparum in erythrocytes, SYBR Green DNA, 72 h; series mostly up to 28.7 µM. The procedure, abridged: as §1
A further test has as its system HB3. Described as above. The conditions noted are these: P. falciparum in erythrocytes, SYBR Green DNA, 72 h; series mostly up to 28.7 µM. The gist of the method: as §1
The next test deals with TAB113. The description is as above. The conditions noted are these: P. falciparum in erythrocytes, SYBR Green DNA, 72 h; series mostly up to 28.7 µM. The gist of the method:
as §1

The target of test [3] is Ubiquitin carboxyl-terminal hydrolase 1 (Homo sapiens) (UniProt O94782). Kind of test: Inhibitors of USP1/UAF1: Pilot qHTS (AID 504865).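 Further: rhodamine fluorescence freed from ubiquitin-rhodamine substrate followed over time; top concentration of the series differs between compounds; nearly all actives have a fitted effect of over 35% in size.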 The gist of the method:
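1nM USP1/UAF1 + cpd, 15 min RT; start w/ Ub-Rho 150nM final; kinetic FL 480/540 nm, 6 reads q60 s. Buffer 50mM HEPES pH 7.8, 0.5mM EDTA, 1mM TCEP, 0.01% Tween-20, 0.1 mg/ml BSA.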

Test [4] addresses Pyruvate kinase (Leishmania mexicana) (UniProt Q27686). The experiment in a line: qHTS Validation Assay for Activators of Leishmania Mexicana Pyruvate Kinase (AID 959). The gist of the method: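 Luminescent ATP detection (PKLight) after a 1 h room-temperature reaction of 0.2 nM LmPYK E451W mutant with 0.5 mM PEP and 0.1 mM ADP at pH 7.2. Activity is normalized to DMSO-only control wells.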

Test [5] addresses DNA polymerase iota (Homo sapiens) (UniProt Q9UNA4). The experiment in a line: qHTS for Inhibitors of Polymerase Iota: Confirmatory Assay for Cherry-picked Compounds (AID 720496). Further: potency means the concentration at half of the fitted maximal effect. The following applies: Pol iota primer extension, TAMRA/BHQ fluorescence. The gist of the method:
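Read-out is TAMRA fluorescence (525 nm excitation, 598 nm emission) at 0 and 10 min. It reflects strand displacement from a BHQ-2-quenched template by 10 nM Pol iota, with 50 nM final substrate after 15 min compound preincubation.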

The target of test [6] is DNA polymerase eta (Homo sapiens) (UniProt Q9Y253). The experiment in a line: qHTS for Inhibitors of Polymerase Eta: Confirmatory Assay for Cherry-picked Compounds (AID 720502). Further: potency means the concentration at half of the fitted maximal effect. The conditions noted are these: Pol eta primer extension, TAMRA/BHQ fluorescence, 10 min. The procedure, abridged: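 Compounds are preincubated 15 min at room temperature with 10 nM human Pol eta, with buffer-only wells serving as negative control. Adding 50 nM final substrate starts the reaction, and TAMRA fluorescence is read over 10 min.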

Results filed as inconclusive are left out. The list shows a part of the results. Activity calls are given as the source filed them. The call rests on the fitted dose curve; in most records, active means well fitted curve in the direction sought with a large enough effect; inconclusive means small, poorly fitted or top-dose-only effect, or another doubt; inactive means no such curve, though single readings can be large; an effect the other way counts as inactive or inconclusive.

Ubiquitin carboxyl-terminal hydrolase 1 (Homo sapiens), sequence (O94782 whole entry, looked up): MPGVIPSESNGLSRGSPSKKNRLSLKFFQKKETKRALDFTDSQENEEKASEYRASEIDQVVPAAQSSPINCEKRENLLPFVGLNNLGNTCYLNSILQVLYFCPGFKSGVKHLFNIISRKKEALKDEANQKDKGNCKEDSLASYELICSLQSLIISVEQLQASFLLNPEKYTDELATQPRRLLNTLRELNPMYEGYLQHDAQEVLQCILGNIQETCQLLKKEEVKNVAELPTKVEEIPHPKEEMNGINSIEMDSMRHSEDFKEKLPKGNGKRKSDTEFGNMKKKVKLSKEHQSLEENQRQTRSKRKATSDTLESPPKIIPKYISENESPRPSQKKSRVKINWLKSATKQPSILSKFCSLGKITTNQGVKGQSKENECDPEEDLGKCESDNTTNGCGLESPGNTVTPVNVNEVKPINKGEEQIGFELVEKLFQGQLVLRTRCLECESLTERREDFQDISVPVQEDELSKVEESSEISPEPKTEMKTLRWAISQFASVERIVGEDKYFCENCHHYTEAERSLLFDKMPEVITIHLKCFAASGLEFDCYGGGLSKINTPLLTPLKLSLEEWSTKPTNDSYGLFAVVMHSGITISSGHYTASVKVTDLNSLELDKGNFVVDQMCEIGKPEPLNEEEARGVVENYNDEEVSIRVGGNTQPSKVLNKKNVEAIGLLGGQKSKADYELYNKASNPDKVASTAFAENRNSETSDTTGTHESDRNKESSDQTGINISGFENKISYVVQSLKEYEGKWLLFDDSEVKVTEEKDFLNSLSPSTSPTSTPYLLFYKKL
DNA polymerase iota (Homo sapiens), sequence (Q9UNA4 whole entry, looked up): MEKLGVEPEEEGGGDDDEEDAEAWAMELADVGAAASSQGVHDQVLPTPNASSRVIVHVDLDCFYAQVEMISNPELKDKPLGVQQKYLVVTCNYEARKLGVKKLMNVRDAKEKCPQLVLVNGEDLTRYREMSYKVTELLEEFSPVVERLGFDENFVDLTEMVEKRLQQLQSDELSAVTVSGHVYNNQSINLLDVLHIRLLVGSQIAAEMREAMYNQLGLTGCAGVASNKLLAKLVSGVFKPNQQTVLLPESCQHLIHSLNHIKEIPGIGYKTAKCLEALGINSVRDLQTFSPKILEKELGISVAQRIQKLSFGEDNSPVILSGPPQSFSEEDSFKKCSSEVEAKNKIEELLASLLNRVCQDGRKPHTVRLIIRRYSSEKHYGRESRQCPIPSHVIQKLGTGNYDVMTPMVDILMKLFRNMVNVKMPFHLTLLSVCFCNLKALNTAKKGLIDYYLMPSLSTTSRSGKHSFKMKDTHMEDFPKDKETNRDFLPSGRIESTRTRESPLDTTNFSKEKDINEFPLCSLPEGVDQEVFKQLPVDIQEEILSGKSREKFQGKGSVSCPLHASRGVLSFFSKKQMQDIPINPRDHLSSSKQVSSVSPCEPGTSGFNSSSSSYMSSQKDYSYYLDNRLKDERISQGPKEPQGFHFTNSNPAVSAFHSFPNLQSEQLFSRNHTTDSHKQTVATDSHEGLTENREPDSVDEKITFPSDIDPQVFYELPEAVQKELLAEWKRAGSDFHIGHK
DNA polymerase eta (Homo sapiens), sequence (Q9Y253 whole entry, looked up): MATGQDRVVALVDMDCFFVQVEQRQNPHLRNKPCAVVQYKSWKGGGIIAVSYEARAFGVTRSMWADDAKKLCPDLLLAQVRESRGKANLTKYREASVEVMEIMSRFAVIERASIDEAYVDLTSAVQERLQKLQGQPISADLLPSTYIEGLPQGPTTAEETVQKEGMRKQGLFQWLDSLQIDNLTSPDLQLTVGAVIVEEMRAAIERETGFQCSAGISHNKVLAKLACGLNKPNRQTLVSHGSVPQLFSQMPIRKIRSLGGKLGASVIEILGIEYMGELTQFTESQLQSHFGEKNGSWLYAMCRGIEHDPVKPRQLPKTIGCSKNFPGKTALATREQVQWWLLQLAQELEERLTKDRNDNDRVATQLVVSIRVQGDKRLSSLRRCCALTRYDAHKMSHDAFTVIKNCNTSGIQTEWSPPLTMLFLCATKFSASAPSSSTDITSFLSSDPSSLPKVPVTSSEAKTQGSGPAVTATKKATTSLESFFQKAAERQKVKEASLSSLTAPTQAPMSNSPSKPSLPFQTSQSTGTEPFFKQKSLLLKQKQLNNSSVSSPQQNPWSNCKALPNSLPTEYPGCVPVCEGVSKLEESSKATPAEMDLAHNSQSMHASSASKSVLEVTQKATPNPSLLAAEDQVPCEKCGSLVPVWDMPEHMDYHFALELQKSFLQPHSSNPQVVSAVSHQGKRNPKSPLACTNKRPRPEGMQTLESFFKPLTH
Pyruvate kinase (Leishmania mexicana), sequence (Q27686 2-499 E452W): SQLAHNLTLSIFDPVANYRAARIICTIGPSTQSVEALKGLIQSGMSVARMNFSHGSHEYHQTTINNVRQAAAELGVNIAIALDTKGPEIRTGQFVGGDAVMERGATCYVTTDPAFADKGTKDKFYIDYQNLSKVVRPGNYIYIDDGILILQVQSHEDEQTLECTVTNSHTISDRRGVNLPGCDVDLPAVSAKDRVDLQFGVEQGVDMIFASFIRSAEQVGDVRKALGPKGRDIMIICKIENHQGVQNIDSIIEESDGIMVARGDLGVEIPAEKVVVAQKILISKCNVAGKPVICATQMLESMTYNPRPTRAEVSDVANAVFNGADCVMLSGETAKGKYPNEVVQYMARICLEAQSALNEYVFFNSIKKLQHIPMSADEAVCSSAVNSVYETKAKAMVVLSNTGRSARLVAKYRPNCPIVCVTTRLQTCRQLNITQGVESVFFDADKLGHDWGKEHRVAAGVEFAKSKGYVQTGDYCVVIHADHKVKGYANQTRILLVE

Regarding `Nc1nc(Cl)nc2c1ncn2[C@@H]1O[C@@H](CO)[C@@H](O)[C@H]1O`, the molecule was called inactive in test [1] and in test [2].

Take `C[C@@H]1C[C@H]2[C@H]3C[C@@H](F)C4=CC(=O)C=C[C@]4(C)[C@@]3(Cl)[C@@H](O)C[C@@]2(C)[C@@H]1C(=O)COC(=O)C(C)(C)C`: the Potency entry in the test with CP215, in the test with CP291 and in the test on CP297 was “inactive” each time.

On to `CO/N=C(\C(=O)N[C@@H]1C(=O)N2C(C(=O)[O-])=C(C[N+]3(C)CCCC3)CS[C@@H]12)c1csc(N)n1`, for which the Potency entry with CP215, in the test on CP237, in the test with CP268, with CP286, in the test with CP291 and in the test on CP297 was “inactive” in each case. Moreover, the Potency result in the test with HB3 and in the test with TAB113 was “inactive” throughout.

For the molecule `COc1cc2nc(N(C)CCCNC(=O)[C@@H]3CCCO3)nc(N)c2cc1OC`, the Potency entry (in test [3]; with CP237; in the test on CP268; with CP286; in the test with CP291; in the test on CP297) was “inactive” throughout. Moreover, the Potency result in the test with HB3 and with TAB113 was “inactive” in each case.

For the molecule `C[C@H]1C[C@@H]2[C@H]3CCC4=CC(=O)C=C[C@@]4(C)[C@@]3(Cl)[C@@H](O)C[C@]2(C)[C@]1(OC(=O)c1ccco1)C(=O)CCl`, the Potency result in [3] was “inactive”. In addition, the Potency in the test on CP215 was 5.1 µM (active).

On to `CO/N=C(\C(=O)N[C@@H]1C(=O)N2C(C(=O)O)=C(CSc3nc(=O)c(O)nn3C)CS[C@@H]12)c1csc(N)n1`, for which the Potency in test [4] is 25.1 µM (active).

Regarding `COc1cc([C@H](Cc2ccccc2)NC(C)=O)oc(=O)c1`, the Potency in test [5] is 37.7 µM (active); in test [6], 23.9 µM (active).

Turning to `C(=C/c1ccccc1)/CN1CCN(C(c2ccccc2)c2ccccc2)CC1`, the Potency result (in test [3]; in the test with CP268; with HB3; in the test with TAB113) was “inactive” in each case. The Potency in the test on CP237 was 3.55 µM (active).
